“And” between values parts separate entries of the source, which are not always exact repeats. Identical values can stand only once. Inconclusive results are not listed. Entries that show only a call come without a potency. More than one record can exist for a structure, and the calls need not agree. The source made the active and inactive calls. The call rests on the fitted dose curve; in most records, active means well fitted curve in the direction sought with a large enough effect in the repeat runs; inconclusive means weak or mixed curves; inactive means no such curve, though single readings can be large; an effect the other way counts as inactive or inconclusive.
Columns and labels:
[1] = A CellTox Green Cytotoxicity Assay to monitor cytotoxicity in HEK293 cells - 40 hour (AID 1224871); further: nearly all actives have a fitted effect of over 45% in size; further: potency means the concentration at half of the fitted maximal effect
In short: (§1)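 Fluorescence intensity, read at 0, 8, 16, 24, 32 and 40 h of compound treatment, reflected dye binding to DNA of dead HEK293 cells; compounds (23 nL, DMSO) were added 5 h after plating cells with reagent.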

[2] = qHTS RealTime-Glo MT Cell Viability Assay in HEK293 cells - 16 hour (AID 1224872); further: nearly all actives have a fitted effect of over 50% in size; further: potency means the concentration at half of the fitted maximal effect
In short: (§2)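 Cells + reagent dispensed (600 cells/well, HEK293) → 5 h at 37 C/5% CO2 → 23 nL compound in DMSO pinned → 40 h at 37 C → luminescence read at 0, 8, 16, 24, 32, 40 h.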

[3] = qHTS RealTime-Glo MT Cell Viability Assay in HEK293 cells - 40 hour (AID 1224874); details: RealTime-Glo luminescence; max response: stronger effect = lower value; further: nearly all actives have a fitted effect of over 50% in size; further: potency means the concentration at half of the fitted maximal effect
In short: (§3)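 Viable HEK293 cells reduce a cell-permeant prosubstrate; the product diffuses out and is consumed by NanoLuc in the medium to give light. Compounds went in after a 5 h incubation and plates were read over the treatment course.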

[4] = A CellTox Green Cytotoxicity Assay to monitor cytotoxicity in HEK293 cells - 24 hour (AID 1224875); further: series mostly up to about 77 µM; nearly all actives have a fitted effect of over 45% in size
In short: as §1

[5] = qHTS RealTime-Glo MT Cell Viability Assay in HepG2 cells - 32 hour (AID 1224877); further: nearly all actives have a fitted effect of over 55% in size
In short: (§4)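 Real-time, nonlytic viability: 600 HepG2 cells/well mixed with NanoLuc enzyme plus prosubstrate; 5 h settle, compound (DMSO) added by pintool; luminescence monitored over 40 h at 37 C.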

[6] = A CellTox Green Cytotoxicity Assay to monitor cytotoxicity in HepG2 cells - 24 hour (AID 1224878); further: nearly all actives have a fitted effect of over 45% in size
In short: (§5)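 Using 1536-well format, dye-containing HepG2 suspension was seeded, allowed 5 h at 37 C/5% CO2, dosed by pintool with compounds, positive and negative controls, and imaged for fluorescence across 40 h.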

[7] = A CellTox Green Cytotoxicity Assay to monitor cytotoxicity in HepG2 cells - 40 hour (AID 1224879); further: nearly all actives have a fitted effect of over 40% in size; further: potency means the concentration at half of the fitted maximal effect
In short: as §5

[8] = qHTS RealTime-Glo MT Cell Viability Assay in HEK293 cells - 0 hour (AID 1224880); further: top concentration of the series differs between compounds; nearly all actives have a fitted effect of over 45% in size
In short: as §3

[9] = A CellTox Green Cytotoxicity Assay to monitor cytotoxicity in HEK293 cells - 32 hour (AID 1224881); further: nearly all actives have a fitted effect of over 40% in size
In short: as §1

[10] = A CellTox Green Cytotoxicity Assay to monitor cytotoxicity in HepG2 cells - 0 hour (AID 1224882); further: nearly all actives have a fitted effect of over 35% in size
In short: as §5

[11] = A CellTox Green Cytotoxicity Assay to monitor cytotoxicity in HepG2 cells - 32 hour (AID 1224883); further: nearly all actives have a fitted effect of over 50% in size
In short: as §5

[12] = A CellTox Green Cytotoxicity Assay to monitor cytotoxicity in HEK293 cells - 8 hour (AID 1224884); further: nearly all actives have a fitted effect of over 35% in size
In short: as §1

[13] = qHTS RealTime-Glo MT Cell Viability Assay in HepG2 cells - 16 hour (AID 1224885); further: nearly all actives have a fitted effect of over 50% in size
In short: as §4

[14] = qHTS RealTime-Glo MT Cell Viability Assay in HEK293 cells - 8 hour (AID 1224887)
In short: as §3

[15] = A CellTox Green Cytotoxicity Assay to monitor cytotoxicity in HEK293 cells - 16 hour (AID 1224888); further: nearly all actives have a fitted effect of over 35% in size
In short: as §1

[16] = qHTS RealTime-Glo MT Cell Viability Assay in HepG2 cells - 0 hour (AID 1224889); further: nearly all actives have a fitted effect of over 50% in size; further: potency means the concentration at half of the fitted maximal effect
In short: as §4

[17] = A CellTox Green Cytotoxicity Assay to monitor cytotoxicity in HepG2 cells - 8 hour (AID 1224890); further: nearly all actives have a fitted effect of over 45% in size
In short: as §5

[18] = qHTS RealTime-Glo MT Cell Viability Assay in HepG2 cells - 8 hour (AID 1224873); further: nearly all actives have a fitted effect of over 55% in size
In short: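 Real-time viability: cells seeded at 600 per well together with NanoLuc and cell-permeant prosubstrate, compounds added after 5 h incubation. Luminescence tracked at 0, 8, 16, 24, 32 and 40 h of exposure.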

[19] = qHTS RealTime-Glo MT Cell Viability Assay in HEK293 cells - 24 hour (AID 1224886)
In short: as §2

[20] = A CellTox Green Cytotoxicity Assay to monitor cytotoxicity in HepG2 cells - 16 hour (AID 1224876); further: nearly all actives have a fitted effect of over 45% in size
In short: as §5

C[C@]12CCC(=O)C=C1CC[C@@H]1[C@@H]2CC[C@]2(C)C(=O)CC[C@@H]12
Potency [1]: 48.2 µM (active) and inactive | Potency [2]: 24.1 µM (active) and inactive | Potency [3]: 24.1 µM (active) and 24.5 µM (active) | max response [3]: -20.4% (inactive) | Potency [4]: inactive | Potency [5]: inactive | Potency [6]: inactive | Potency [7]: inactive and 49 µM (active) | outcome [8]: inactive | Potency [9]: inactive | Potency [10]: inactive | Potency [11]: inactive | Potency [12]: inactive | Potency [13]: inactive | Potency [14]: inactive | Potency [15]: inactive | Potency [16]: 34.1 µM (active) and 21.9 µM (active) and inactive | Potency [17]: inactive

Nc1ccc(Cl)cc1
Potency [1]: inactive | Potency [2]: inactive | Potency [18]: inactive | max response [3]: -5.43% (inactive) and 1.39% (inactive) | Potency [4]: inactive | Potency [5]: inactive | Potency [6]: inactive | Potency [7]: inactive | outcome [8]: inactive | Potency [9]: inactive | Potency [10]: inactive | Potency [11]: inactive | Potency [12]: inactive | Potency [13]: inactive | Potency [14]: inactive | Potency [15]: inactive | Potency [16]: inactive | Potency [17]: inactive

CCNc1nc(Cl)nc(NCC)n1
Potency [1]: inactive | Potency [2]: inactive | Potency [18]: inactive | max response [3]: -0.397% (inactive) and 5.74% (inactive) and 5.58% (inactive) | Potency [4]: inactive | Potency [5]: inactive | Potency [6]: inactive | Potency [7]: inactive | outcome [8]: inactive | Potency [9]: inactive | Potency [10]: inactive | Potency [11]: inactive | Potency [12]: inactive | Potency [13]: inactive | Potency [19]: inactive | Potency [14]: inactive | Potency [15]: inactive | Potency [16]: inactive | Potency [17]: inactive

O=C(O)C(Cl)(Cl)Cl
Potency [1]: inactive | Potency [2]: inactive | Potency [18]: inactive | max response [3]: 1.76% (inactive) and 3.09% (inactive) | Potency [4]: inactive | Potency [20]: inactive | Potency [5]: inactive | Potency [6]: inactive | Potency [7]: inactive | outcome [8]: inactive | Potency [9]: inactive | Potency [10]: inactive | Potency [11]: inactive | Potency [12]: inactive | Potency [13]: inactive | Potency [14]: inactive | Potency [15]: inactive | Potency [16]: inactive | Potency [17]: inactive

CC[N+]1(C)CCCC1
Potency [1]: inactive | Potency [2]: inactive | Potency [3]: 21.9 µM (active) | max response [3]: 3.6% (inactive) [middle of 4 runs] | Potency [4]: inactive | Potency [20]: inactive | Potency [5]: inactive | Potency [6]: inactive | Potency [7]: inactive | outcome [8]: inactive | Potency [9]: inactive | Potency [10]: inactive | Potency [11]: inactive | Potency [12]: inactive | Potency [13]: inactive | Potency [14]: inactive | Potency [15]: inactive | Potency [16]: inactive | Potency [17]: inactive

CCCC[n+]1ccccc1
Potency [1]: inactive | Potency [2]: inactive | Potency [18]: inactive | Potency [4]: inactive | Potency [5]: inactive | Potency [6]: inactive | Potency [7]: inactive | outcome [8]: inactive | Potency [9]: inactive | Potency [10]: inactive | Potency [11]: inactive | Potency [12]: inactive | Potency [13]: inactive | Potency [19]: inactive | Potency [14]: inactive | Potency [15]: inactive | Potency [16]: inactive | Potency [17]: inactive

CC(Cl)(Cl)C(=O)O
Potency [1]: inactive | Potency [2]: inactive | Potency [18]: inactive | max response [3]: 2.34% (inactive) and 8.45% (inactive) and 2.19% (inactive) | Potency [4]: inactive | Potency [20]: inactive | Potency [5]: inactive | Potency [6]: inactive | Potency [7]: inactive | outcome [8]: inactive | Potency [9]: inactive | Potency [10]: inactive | Potency [11]: inactive | Potency [12]: inactive | Potency [13]: inactive | Potency [14]: inactive | Potency [15]: inactive | Potency [16]: inactive | Potency [17]: inactive

CN(C)[C@@H]1C(=O)C(C(N)=O)=C(O)[C@@]2(O)C(=O)C3=C(O)c4c(O)cccc4[C@@](C)(O)[C@H]3[C@H](O)[C@@H]12
Potency [1]: inactive | Potency [2]: inactive | Potency [18]: inactive | max response [3]: 8.46% (inactive) [middle of 4 runs] | Potency [4]: inactive | Potency [5]: inactive | Potency [6]: inactive | Potency [7]: inactive | outcome [8]: inactive | Potency [9]: inactive | Potency [10]: inactive | Potency [11]: inactive | Potency [12]: inactive | Potency [13]: inactive | Potency [14]: inactive | Potency [15]: inactive | Potency [16]: inactive | Potency [17]: inactive

Nc1ccc(-c2ccc(N)cc2)cc1
Potency [1]: inactive | Potency [2]: inactive | Potency [18]: inactive | max response [3]: -0.165% (inactive) and -5.77% (inactive) and -8.89% (inactive) | Potency [4]: inactive | Potency [5]: inactive | Potency [6]: inactive | Potency [7]: 48.4 µM (active) and inactive | outcome [8]: inactive | Potency [9]: inactive | Potency [10]: inactive | Potency [11]: inactive | Potency [12]: inactive | Potency [13]: inactive | Potency [14]: inactive | Potency [15]: inactive | Potency [16]: inactive | Potency [17]: inactive

CC(=O)O
Potency [1]: inactive | Potency [2]: inactive | max response [3]: 1.59% (inactive) [middle of 4 runs] | Potency [4]: inactive | Potency [20]: inactive | Potency [5]: inactive | Potency [6]: inactive | Potency [7]: inactive | outcome [8]: inactive | Potency [9]: inactive | Potency [10]: inactive | Potency [11]: inactive | Potency [12]: inactive | Potency [13]: inactive | Potency [19]: inactive | Potency [14]: inactive | Potency [15]: inactive | Potency [16]: inactive | Potency [17]: inactive

From PubChem BioAssay (Tox21)
